# Measurements published in PubChem BioAssay (NCATS).
# Records with an inconclusive call do not appear. A call without a number means that no potency is given here. More than one record can exist for a structure, and the calls need not agree. Calls of active or inactive are those of the source. Unless noted, calls come from the whole dose curve; as a rule, active = well fitted curve in the direction sought with a large enough effect; inconclusive = small, poorly fitted or top-dose-only effect, or another doubt; inactive = no such curve, though single readings can be large; an effect the other way counts as inactive or inconclusive.
# Tests used:
# [1] = P-glycoprotein substrates identified in KB-8-5-11 adenocarcinoma cell line, qHTS therapeutic library screen (AID 1346987); note: nearly all actives have a fitted effect of over 65% in size; note: potency is the fitted concentration of half-maximal effect
# In short: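 Compounds are pinned in dose-response onto KB-8-5-11 cells (500 cells/well, colchicine-free medium) and left 72 h at 37 degree C. CellTiter-Glo luminescence then yields AC50 values.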
# [2] = target: Glutathione peroxidase 1 (Homo sapiens) (UniProt P07203); assay: Primary qHTS Assay for Inhibitors of Recombinant Selenoprotein Glutathione Peroxidase 1 (GPX1) (AID 1845191); note: nearly all actives have a fitted effect of over 65% in size
# In short: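 NADPH consumption tracked by fluorescence at 340/450 nm between t=0 and t=15 min, room temperature. Final mix: 10 nM GPX1, 100 nM glutathione reductase, 1 mM GSH, 0.5 mM NADPH, 0.5 mM cumene hydroperoxide, 0.01% BSA; 30 min compound–enzyme preincubation.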
# [3] = target: Tyrosine-protein kinase Yes (Homo sapiens) (UniProt P07947); assay: qHTS for small molecule inhibitors of Yes1 kinase: Primary Screen (AID 686947); note: potency is the fitted concentration of half-maximal effect; nearly all actives have a fitted effect of over 60% in size
# In short: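 ADP-Glo luminescence reports ADP formed by 4 nM Yes1 phosphorylating poly(E4Y) (0.3 mg/mL) with 0.1 mM ATP for 60 min at room temperature, following 20 min compound preincubation; normalised between DMSO wells with and without enzyme.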
# [4] = qHTS for small molecule inhibitors of Yes1 kinase: Counter Assay (AID 686950);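 note: no kinase present so only ADP-Glo detection of a fixed ADP amount is tested; luminescence from ADP-Glo reporting ADP in a fixed ATP and ADP mixture; series mostly up to about 77 µM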
# In short: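 ADP-Glo luminescence read after a 60 min room-temperature incubation of compound with an ATP/ADP mix (0.08 mM/0.02 mM) and no kinase, following a 20 min compound preincubation. Signal scaled between ATP+ADP (max) and 0.1 mM ATP-only (min) wells; Tris pH 7.5, Mg2+, DTT.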
# [5] = Primary qHTS for inhibitors of nuclear receptor binding SET domain protein 2 (NSD2) in an isogenic RCH-ACV NSD2 p.E1099K mutant (9B) (AID 1645876); note: nearly all actives have a fitted effect of over 70% in size; note: potency is the fitted concentration of half-maximal effect
# [6] = Primary qHTS for inhibitors of nuclear receptor binding SET domain protein 2 (NSD2) in an RCH-ACV wild type WT cells (2C) (AID 1645877); note: nearly all actives have a fitted effect of over 70% in size; note: potency is the fitted concentration of half-maximal effect
# [7] = qHTS drug screen for cell cycle checkpoint inhibitors in PARPi-resistant BRCA-mutant ovarian cancer cell lines. (AID 1963452; calls by dose curve); details: PEO1/OlaR viability, CellTiter-Glo luminescence, 96 h, stronger effect = lower value
# In short: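 PEO1, PEO4 and PEO1/OlaR ovarian cancer cells, 600 per well, exposed 96 h at 37C to a dilution series. Viability read by CellTiter-Glo luminescence, normalized to DMSO and empty wells; activity summarized as Z-AUC.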
# [8] = target: Phospholipid hydroperoxide glutathione peroxidase GPX4 (Homo sapiens) (UniProt P36969); assay: Primary qHTS Assay for Inhibitors of Recombinant Selenoprotein Glutathione Peroxidase 4 (GPX4) (AID 1845192); details: outcome: dose series up to 50 µM unless noted; note: nearly all actives have a fitted effect of over 65% in size; note: potency is the fitted concentration of half-maximal effect
# In short: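 NADPH consumption followed by fluorescence at 340/450 nm, t=0 and after 15 min at room temperature. Reaction started with cumene hydroperoxide (0.5 mM final) after 30 min compound–GPX4 preincubation; final 200 nM GPX4, 100 nM GR, 1 mM GSH, 0.5 mM NADPH.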
# [9] = measured here: PEO1 parental Z-AUC
# Glutathione peroxidase 1 (Homo sapiens), sequence (P07203 whole entry, looked up): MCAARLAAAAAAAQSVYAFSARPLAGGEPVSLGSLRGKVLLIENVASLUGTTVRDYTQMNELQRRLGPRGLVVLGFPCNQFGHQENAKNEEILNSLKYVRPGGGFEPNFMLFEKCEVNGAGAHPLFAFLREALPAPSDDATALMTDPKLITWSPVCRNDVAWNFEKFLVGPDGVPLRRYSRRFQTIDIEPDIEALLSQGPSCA
# Phospholipid hydroperoxide glutathione peroxidase GPX4 (Homo sapiens), sequence (P36969 whole entry, looked up): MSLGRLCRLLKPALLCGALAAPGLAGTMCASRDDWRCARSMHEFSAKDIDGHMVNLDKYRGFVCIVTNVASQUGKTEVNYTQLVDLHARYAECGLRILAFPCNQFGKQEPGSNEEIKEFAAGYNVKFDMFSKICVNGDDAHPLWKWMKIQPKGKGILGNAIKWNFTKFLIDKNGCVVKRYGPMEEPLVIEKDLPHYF
# Tyrosine-protein kinase Yes (Homo sapiens), sequence (P07947 whole entry, looked up): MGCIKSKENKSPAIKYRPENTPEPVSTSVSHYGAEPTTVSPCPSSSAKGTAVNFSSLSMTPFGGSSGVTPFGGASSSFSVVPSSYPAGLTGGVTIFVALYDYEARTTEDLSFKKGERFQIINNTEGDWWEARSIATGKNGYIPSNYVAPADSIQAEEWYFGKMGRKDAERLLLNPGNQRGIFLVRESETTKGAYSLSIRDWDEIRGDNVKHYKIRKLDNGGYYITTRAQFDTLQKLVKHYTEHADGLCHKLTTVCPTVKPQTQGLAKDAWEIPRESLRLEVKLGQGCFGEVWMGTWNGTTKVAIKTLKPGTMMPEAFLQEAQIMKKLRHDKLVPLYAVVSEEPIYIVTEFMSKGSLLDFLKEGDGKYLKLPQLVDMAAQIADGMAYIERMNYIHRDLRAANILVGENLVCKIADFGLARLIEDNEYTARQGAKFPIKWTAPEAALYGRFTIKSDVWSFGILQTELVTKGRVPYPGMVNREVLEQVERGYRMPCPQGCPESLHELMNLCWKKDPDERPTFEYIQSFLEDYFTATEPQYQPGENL
smiles,measurement,setting,value
CC(C)(C)n1nc(-c2cccc3ccccc23)c2c(N)ncnc21,Potency,[1],inactive
same,Potency,[2],inactive
COc1ccc(-c2oc3ncnc(N)c3c2-c2ccc(NC(=O)Nc3cc(C(F)(F)F)ccc3F)cc2)cc1,Potency,[3],1.04 µM (active)
same,outcome,[4],inactive
same,Potency,[1],5.8 µM (active)
same,Potency,[5],6.51 µM (active) and inactive
same,Potency,[6],10.3 µM (active) and inactive
same,Potency,[2],inactive
same,Z-AUC,[7],0.736 (inactive)
same,Z-AUC,[7]; [9],0.865
same,Z-AUC,[7]; measured here: PEO4 Z-AUC,0.712
Cc1cn([C@H]2C[C@H](O)[C@@H](CO)O2)c(=O)nc1N,Potency,[1],inactive
same,Potency,[5],inactive
same,Potency,[6],inactive
same,Potency,[2],inactive
Cc1c[nH]c(/C=C2\C(=O)Nc3ccccc32)c1CCC(=O)O,Potency,[1],inactive
same,Potency,[5],14.8 µM (active)
same,Potency,[6],18.6 µM (active)
same,Potency,[2],inactive
same,Potency,[8],inactive
same,Z-AUC,[7],1.24 (inactive)
same,Z-AUC,[7]; [9],1.05
same,Z-AUC,[7]; measured here: PEO4 Z-AUC,1.31
C=CC(=O)Nc1cccc(Nc2nc(Nc3ccccc3)ncc2C)c1,Potency,[1],13 µM (active)
same,Potency,[5],8.2 µM (active)
same,Potency,[6],8.2 µM (active)
same,Potency,[2],inactive
COc1c(-c2ccc3cc(NS(C)(=O)=O)ccc3c2)cc(-n2ccc(=O)[nH]c2=O)cc1C(C)(C)C,Potency,[1],inactive
same,Potency,[2],inactive
same,Potency,[8],3.98 µM (active)
CNC(=O)c1ccc(-c2cnc3cnc(C(=O)N(C)c4ccc(Cl)cc4)cn23)cc1,Potency,[1],inactive
same,Potency,[2],inactive
